# Results filed as inconclusive are left out. Calls of active or inactive are those of the source. Calls follow the shape of the dose curve; as a rule, active = well fitted inhibition curve with a large enough effect; inconclusive = small, poorly fitted or top-dose-only effect; inactive = no such curve, though single readings can be large or run the other way.
# Assay: Primary qHTS for small molecule stabilizers of the endoplasmic reticulum resident proteome: Secreted ER Calcium Modulated Protein (SERCaMP) assay (AID 1508630)
# Settings: SH-SY5Y GLuc-SERCaMP (Gaussia luciferase released on ER calcium loss) secretion, thapsigargin, luminescence; series mostly up to 38.4 µM
# Outline: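 GLuc-SERCaMP-expressing SH-SY5Y cells, pretreated 16 h with compound, are challenged with thapsigargin to empty ER calcium stores; after 4 h, coelenterazine is added directly to the medium and luminescence is imaged.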
# % is scaled to controls: 0 for no effect and ±100 for the full control effect.
SMILES,outcome,"activity change, negative = inhibition"
Cn1cc(-c2cnn3c(N)c(Br)c([C@H]4CCCNC4)nc23)cn1,inactive,
CN(C)CC(=O)N1CCC(c2ccc(NC(=O)c3ncc(C#N)[nH]3)c(C3=CCCCC3)c2)CC1,inactive,
OCc1ccccc1O[C@@H]1O[C@H](CO)[C@H](O)[C@H](O)[C@H]1O,inactive,
C=CC1=C(C(=O)O)N2C(=O)[C@@H](NC(=O)C(=NO)c3csc(N)n3)[C@H]2SC1,inactive,
O=C1NC(=O)[C@@H](c2cn3c4c(cccc24)CCC3)[C@H]1c1c[nH]c2ccccc12,inactive,
N#CC(=C(O)c1ccc(Cl)cc1Cl)c1nc2cc(Cl)ccc2c(=O)[nH]1,inactive,
COc1cc(OC)cc(-c2ccc3ncc4ccc(=O)n(-c5ccc(N6CCNCC6)c(C(F)(F)F)c5)c4c3c2)c1,inactive,
c1ccc(CNc2nc(NCc3ccccc3)c3ccccc3n2)cc1,inactive,
CCCc1nc(C(C)(C)O)c(C(=O)O)n1Cc1ccc(-c2ccccc2-c2nn[nH]n2)cc1,inactive,
CC(=O)NC(CS)C(=O)O (centres undefined),inactive,
CCS(=O)(=O)Nc1ccc2[nH]c(O)c(C(=Nc3ccc(CN4CCCCC4)cc3)c3ccccc3)c2c1,inactive,
Nc1nc(=O)n([C@H]2C[C@H](O)[C@@H](CO)O2)cc1F,inactive,
CCC(C(=O)O)C1CCC(C)C(C(C)C(O)C(C)C(=O)C(CC)C2OC3(C=CC(O)[C@@]4(CC[C@](C)(C5CC[C@@](O)(CC)C(C)O5)O4)O3)C(C)CC2C)O1 (some centres undefined),inactive,
Oc1ccc([C@@H]2Oc3ccc(O)cc3[C@@H]3CCC[C@@H]32)cc1,inactive,
COc1cc(C)c(Sc2cnc(NC(=O)c3ccc(CNC(C)C(C)(C)C)cc3)s2)cc1C(=O)N1CCN(C(C)=O)CC1 (centres undefined),inactive,
CC(=O)[C@]1(O)Cc2c(O)c3c(c(O)c2[C@@H](O[C@H]2C[C@H](N)[C@@H](O)[C@H](C)O2)C1)C(=O)c1ccccc1C3=O,inactive,
CC[C@]12C=CCN3CC[C@@]4(c5cc([C@@]6(C(=O)OC)C[C@H]7C[C@@H](C(C)(F)F)CN(Cc8c6[nH]c6ccccc86)C7)c(OC)cc5N(C)[C@H]4[C@@](O)(C(=O)OC)[C@H]1OC(C)=O)[C@@H]32,inactive,

SMILES,outcome,"activity change, negative = inhibition"
CN[C@H]1[C@@H](O)[C@@H]2O[C@@H]3O[C@H](C)CC(=O)[C@]3(O)O[C@@H]2[C@@H](NC)[C@H]1O,inactive,
C[C@@H](Cc1cc2c(c(C(N)=O)c1)N(CCCO)CC2)NCCOc1ccccc1OCC(F)(F)F,inactive,
Oc1ccc(-c2ccc(-c3cc(Nc4cccc(CNC5CC5)c4)n[nH]3)cc2)c(O)c1,inactive,
O=C(C[C@@H]1CC=CCCC(=O)O[C@H](c2ccccc2)CNC1=O)NCc1ccc(Cl)cc1,inactive,
CC(C)N(CC[C@H](c1ccccc1)c1cc(CO)ccc1O)C(C)C,inactive,
O=C(O)C[C@H](O)C[C@H](O)C=Cc1c(C2CC2)nc2ccccc2c1-c1ccc(F)cc1,inactive,
N#CNC(=NCCCCCCOc1ccc(Cl)cc1)Nc1ccncc1,inactive,
CCOc1cc2ncc(C#N)c(Nc3ccc(OCc4ccccn4)c(Cl)c3)c2cc1NC(=O)C=CCN(C)C,inactive,
Cc1[nH]c(C=C2C(=O)Nc3ccccc32)c(C)c1CCC(=O)O,inactive,
CN(CC(=O)N(Cc1ccc(C2CCCCC2)cc1)c1ccc(C(=O)O)c(O)c1)S(=O)(=O)c1c(F)c(F)c(F)c(F)c1F,inactive,
Cn1cc(C=CC(=O)c2cccc(F)c2)cc1C=CC(=O)NO,inactive,
CCCCCCCCc1ccc(CCC(N)(CO)CO)cc1,inactive,
C[C@H]1C[C@H]2[C@@H]3CCC4=CC(=O)C=C[C@]4(C)[C@@H]3C(=O)C[C@]2(C)[C@@]1(O)C(=O)CO,inactive,
Cc1cncc2cccc(S(=O)(=O)N3CCCN(C(=O)CN)C[C@@H]3C)c12,inactive,
CCC(C=C[C@@H]1OC(=O)C=C[C@H]1C)=C[C@H](C)CC=CC(C)=C[C@@H](C)C(=O)[C@@H](C)[C@H](O)[C@@H](C)CC(C)=CC(=O)O,,41.2% [at 1.51 µM] (inactive)
CCOC(=O)[C@@H](N)Cc1ccc(-c2cc(O[C@H](c3ccc(Cl)cc3-n3ccc(C)n3)C(F)(F)F)nc(N)n2)cc1,inactive,
CC(C)(O)[C@H]1CC[C@@](C)([C@H]2[C@@H](O)C[C@@]3(C)[C@@H]4C[C@H](O[C@@H]5O[C@H](CO)[C@@H](O)[C@H](O)[C@@H]5O)[C@H]5C(C)(C)[C@@H](O[C@@H]6OC[C@@H](O)[C@H](O)[C@@H]6O)CC[C@@]56C[C@@]46CC[C@]23C)O1,inactive,
